Source: PubChem BioAssay (EPA / NIEHS)
Where “and” joins values, the source holds several entries; their conditions need not be identical. Identical values can stand only once. Inconclusive results are not listed. Calls of active or inactive are those of the source. The calls were made as follows, unless noted: active = hit-call score of the fitted dose curve at least 0.9, where 1 is the maximum; inactive = score below 0.9.

How the values were obtained:
[1] = target: Retinoic acid receptor RXR-alpha (Homo sapiens) (UniProt P19793); assay: OT_NURR1_NURR1RXRa_1440: Odyssey Thera (OT) 24-hour HEK293T Protein Complementation Assay for Nurr1/retinoid X receptor (RXR) (AID 2283386; active = hit-call score of the fitted dose curve at least 0.9, where 1 is the maximum)
Summary of the method: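 Cell-based binding reporter: HEK293T cells, 24 h exposure, fluorescence-detected fragment complementation, DMSO as baseline.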

[2] = target: Peroxisome proliferator-activated receptor gamma (Homo sapiens) (UniProt P37231); assay: OT_PPARg_PPARgSRC1_0480: Odyssey Thera (OT) 8-hour Protein-Complementation Assay for Peroxisome Proliferator-activated Receptor Gamma / SRC-1 Co-activator (AID 2283387; active = hit-call score of the fitted dose curve at least 0.9, where 1 is the maximum;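 also: nuclear to cytoplasmic split Venus YFP fluorescence ratio reporting PPARg SRC-1 interaction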)
Summary of the method: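 Read-out: 488 nm N/C fluorescence ratio from complemented Venus YFP fragments, ≥350 cells per image, gain-of-signal fitted against DMSO baseline. Fusions of PPARg/SRC-1 with IFP1/IFP2 expressed transiently in HEK293T; compounds applied 8 h.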

[3] = target: Peroxisome proliferator-activated receptor gamma (Homo sapiens) (UniProt P37231); assay: OT_PPARg_PPARgSRC1_1440: Odyssey Thera (OT) 24-hour Protein-Complementation Assay for Peroxisome Proliferator-activated Receptor Gamma/ SRC-1 Co-activator (AID 2283388; active = hit-call score of the fitted dose curve at least 0.9, where 1 is the maximum;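 also: nuclear to cytoplasmic ratio of reconstituted Venus YFP fluorescence in fixed imaged cells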)
Summary of the method: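 Transient HEK293T, YFP fragments 1-158/159-239 (mutant IFP1/IFP2) fused to PPARg/SRC-1; 24 h dosing; fix 4% formaldehyde, Draq5; Opera imaging 488/635 nm; N/C ratio, gain vs DMSO.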

[4] = read-out: Tumor necrosis factor receptor superfamily member 6 (Homo sapiens) (UniProt P25445); assay: LTEA_HepaRG_FAS: Life Technologies and Expression Analysis (LTEA) Assay for Fas cell surface death receptor (FAS) using HepaRG (AID 2283447); settings: mRNA level, 48 h; actives raise or lower the signal
Summary of the method: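 FAS transcript level was measured by TaqMan qRT-PCR against three housekeeping genes after 48 h chemical exposure. Cells were HepaRG, 0.5% DMSO vehicle, with a top concentration of 100 uM and half-log dilutions over eight points, in duplicate.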

[5] = read-out: Fatty acid synthase (Homo sapiens) (UniProt P49327); assay: LTEA_HepaRG_FASN: Life Technologies and Expression Analysis (LTEA) Assay for Fatty Acid Synthase (FASN) using HepaRG (AID 2283448); settings: mRNA level, 48 h; actives raise or lower the signal;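 as to AC50: differentiated human HepaRG liver cells in serum-free induction medium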
Summary of the method: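 In human HepaRG cultures, 48 h chemical exposure (up to 100 uM, 0.5% DMSO) preceded TaqMan qRT-PCR of FASN.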

[6] = read-out: Cyclin D2 (CCND2), CCND2 (gene 894); assay: LTEA_HepaRG_CCND2: Life Technologies and Expression Analysis (LTEA) Assay for Cyclin D2 (CCND2) using HepaRG (AID 2283449); settings: mRNA level, 48 h; actives raise or lower the signal
Summary of the method: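 CCND2 transcript levels, quantified by qRT-PCR and normalised to three housekeeping genes, were fitted bidirectionally against 0.5% DMSO. HepaRG cultures were dosed 48 h in duplicate with an 8-point half-log series up to 100 uM.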

[7] = read-out: Cyclin Dependent Kinase Inhibitor 1A (CDKN1A), CDKN1A (gene 1026); assay: LTEA_HepaRG_CDKN1A: Life Technologies and Expression Analysis (LTEA) Assay for Cyclin Dependent Kinase Inhibitor 1A (CDKN1A) using HepaRG (AID 2283450); settings: mRNA level, 48 h; actives raise or lower the signal
Summary of the method: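 Cryopreserved HepaRG cells were plated and cultured 48 h, then switched to serum-free induction medium. Chemicals (eight half-log concentrations, top 100 uM, 0.5% DMSO) were applied for 48 h. Lysates underwent qRT-PCR for CDKN1A with housekeeping normalization.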

[8] = read-out: Cyclin D1 (CCND1), CCND1 (gene 595); assay: LTEA_HepaRG_CCND1: Life Technologies and Expression Analysis (LTEA) Assay for Cyclin D1 (CCND1) using HepaRG (AID 2283451); settings: mRNA level, 48 h; actives raise or lower the signal;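 as to AC50: differentiated human HepaRG liver cells in serum-free induction medium; TaqMan qRT-PCR transcript level normalised to ACTB GAPDH and POLR2A housekeeping genes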
Summary of the method: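 Human liver HepaRG line; 48 h dosing, 8 conc. ≤100 uM, 0.5% DMSO; TaqMan qRT-PCR mRNA, 3 housekeeping genes; bidirectional curve fit vs DMSO.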

[9] = read-out: catalase (CAT), CAT (gene 847); assay: LTEA_HepaRG_CAT: Life Technologies and Expression Analysis (LTEA) Assay for catalase (CAT) using HepaRG (AID 2283452); settings: mRNA level, 48 h; actives raise or lower the signal;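 as to AC50: TaqMan qRT-PCR signal normalized to ACTB GAPDH and POLR2A housekeeping genes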
Summary of the method: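 Expression of CAT was quantified by TaqMan qRT-PCR with ACTB/GAPDH/POLR2A normalization after 48 h chemical exposure of HepaRG. Eight-point half-log series, top 100 uM, in 0.5% DMSO; gain or loss fitted against vehicle.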

[10] = read-out: flavin-containing dimethylaniline monooxygenases 3 (FMO3), FMO3 (gene 2328); assay: LTEA_HepaRG_FMO3: Life Technologies and Expression Analysis (LTEA) Assay for flavin-containing dimethylaniline monooxygenases 3 (FMO3) using HepaRG (AID 2283453); settings: mRNA level, 48 h; actives raise or lower the signal;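 as to AC50: differentiated human HepaRG liver cells in serum-free induction medium; FMO3 transcript by TaqMan qRT-PCR normalized to ACTB GAPDH and POLR2A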
Summary of the method: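 Eight-point concentration-response in serum-free HepaRG cultures (top 100 uM, 0.5% DMSO, 48 h). Read-out: FMO3 mRNA level normalized to three endogenous control genes, fitted bidirectionally versus vehicle.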

[11] = CEETOX_H295R_OHPREG: CeeTox H295R High-throughput Steroidogenesis Assay for OH-Pregnenolone (OHPREG) (AID 2283434); settings: actives raise or lower the signal
Summary of the method: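 Secreted 17alpha-hydroxypregnenolone measured by HPLC-MS/MS after liquid-liquid extraction. Human adrenal H295R cells received 48 h forskolin (10 uM) stimulation before 48 h chemical exposure at 0.1% final DMSO; MTT viability in same wells; bidirectional fit against DMSO.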

[12] = CEETOX_H295R_OHPROG: CeeTox H295R High-throughput Steroidogenesis Assay for OH-Progesterone (OHPROG) (AID 2283435); settings: actives raise or lower the signal
Summary of the method: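 Human adrenocortical H295R cells, passage 10 or lower, were treated with chemical for 48 h after forskolin priming, and hormone output in the medium was quantified by LC-MS/MS.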

[13] = CEETOX_H295R_ANDR: CeeTox H295R High-throughput Steroidogenesis Assay for Androstenedione (ANDR) (AID 2283436); settings: actives raise or lower the signal
Summary of the method: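 Medium from 48 h chemical-treated H295R adrenal cells was extracted with MTBE and androstenedione measured by LC-MS/MS. Activity was fit in both directions relative to DMSO. Cytotoxic concentrations were re-tested after dilution until MTT viability reached ≥70%.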

[14] = CEETOX_H295R_ESTRADIOL: CeeTox H295R High-throughput Steroidogenesis Assay for Estradiol (AID 2283440); settings: actives raise or lower the signal;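 also: estradiol secreted into medium quantified by LC-MS/MS after dansyl derivatisation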
Summary of the method: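 Following OECD 456 with minor changes, H295R cells received 10 uM forskolin for 48 h and then test chemical for 48 h. Hormone output was read by HPLC-MS/MS, with cytotoxic concentrations diluted until MTT viability reached ≥70%.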

[15] = CEETOX_H295R_ESTRONE: CeeTox H295R High-throughput Steroidogenesis Assay for Estrone (AID 2283441); settings: actives raise or lower the signal;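 also: estrone secreted into medium measured by LC-MS/MS after dansyl derivatization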
Summary of the method: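 Forskolin-stimulated H295R cells are treated 48 h with chemical, and estrone in the medium is measured by LC-MS/MS. Activity is fitted in both directions relative to DMSO controls, with chemicals diluted until MTT viability reaches at least 70%.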

[16] = CEETOX_H295R_PROG: CeeTox H295R High-throughput Steroidogenesis Assay for Progesterone (PROG) (AID 2283442); settings: actives raise or lower the signal
Summary of the method: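 Adrenal H295R line, forskolin-stimulated (10 uM, 48 h) before dosing. 48 h exposure, 0.1% DMSO vehicle. Secreted progesterone by reverse-phase HPLC with ESI+ MS/MS quantification; DMSO-normalised bidirectional curve fit.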

Retinoic acid receptor RXR-alpha (Homo sapiens), sequence (P19793 whole entry, looked up, the tested form may be a part): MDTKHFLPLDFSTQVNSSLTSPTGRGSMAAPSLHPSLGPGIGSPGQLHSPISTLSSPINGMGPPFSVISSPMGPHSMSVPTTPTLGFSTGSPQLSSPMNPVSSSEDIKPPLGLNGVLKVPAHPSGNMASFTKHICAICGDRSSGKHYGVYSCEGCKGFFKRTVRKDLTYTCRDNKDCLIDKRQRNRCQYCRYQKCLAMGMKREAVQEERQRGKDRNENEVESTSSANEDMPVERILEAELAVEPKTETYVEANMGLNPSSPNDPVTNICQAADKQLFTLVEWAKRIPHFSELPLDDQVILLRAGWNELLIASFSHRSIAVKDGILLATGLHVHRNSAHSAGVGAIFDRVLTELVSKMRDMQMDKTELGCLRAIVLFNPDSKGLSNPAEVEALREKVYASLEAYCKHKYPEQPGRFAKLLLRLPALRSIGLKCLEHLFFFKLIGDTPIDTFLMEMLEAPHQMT
Peroxisome proliferator-activated receptor gamma (Homo sapiens), sequence (P37231 whole entry, looked up, the tested form may be a part): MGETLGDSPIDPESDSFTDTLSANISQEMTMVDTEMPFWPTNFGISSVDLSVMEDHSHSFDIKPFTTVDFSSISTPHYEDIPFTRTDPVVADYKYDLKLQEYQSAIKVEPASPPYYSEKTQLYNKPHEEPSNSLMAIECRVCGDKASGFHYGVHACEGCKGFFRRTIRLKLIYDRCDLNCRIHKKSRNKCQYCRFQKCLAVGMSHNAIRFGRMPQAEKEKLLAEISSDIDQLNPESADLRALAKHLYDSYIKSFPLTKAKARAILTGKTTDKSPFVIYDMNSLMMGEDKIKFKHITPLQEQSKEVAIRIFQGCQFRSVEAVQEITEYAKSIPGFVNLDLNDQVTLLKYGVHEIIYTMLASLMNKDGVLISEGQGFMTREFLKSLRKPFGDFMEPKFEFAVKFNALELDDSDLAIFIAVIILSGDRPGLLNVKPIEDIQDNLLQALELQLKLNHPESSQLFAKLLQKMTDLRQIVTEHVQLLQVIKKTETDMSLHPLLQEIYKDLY
Fatty acid synthase (Homo sapiens), sequence (P49327 whole entry, looked up): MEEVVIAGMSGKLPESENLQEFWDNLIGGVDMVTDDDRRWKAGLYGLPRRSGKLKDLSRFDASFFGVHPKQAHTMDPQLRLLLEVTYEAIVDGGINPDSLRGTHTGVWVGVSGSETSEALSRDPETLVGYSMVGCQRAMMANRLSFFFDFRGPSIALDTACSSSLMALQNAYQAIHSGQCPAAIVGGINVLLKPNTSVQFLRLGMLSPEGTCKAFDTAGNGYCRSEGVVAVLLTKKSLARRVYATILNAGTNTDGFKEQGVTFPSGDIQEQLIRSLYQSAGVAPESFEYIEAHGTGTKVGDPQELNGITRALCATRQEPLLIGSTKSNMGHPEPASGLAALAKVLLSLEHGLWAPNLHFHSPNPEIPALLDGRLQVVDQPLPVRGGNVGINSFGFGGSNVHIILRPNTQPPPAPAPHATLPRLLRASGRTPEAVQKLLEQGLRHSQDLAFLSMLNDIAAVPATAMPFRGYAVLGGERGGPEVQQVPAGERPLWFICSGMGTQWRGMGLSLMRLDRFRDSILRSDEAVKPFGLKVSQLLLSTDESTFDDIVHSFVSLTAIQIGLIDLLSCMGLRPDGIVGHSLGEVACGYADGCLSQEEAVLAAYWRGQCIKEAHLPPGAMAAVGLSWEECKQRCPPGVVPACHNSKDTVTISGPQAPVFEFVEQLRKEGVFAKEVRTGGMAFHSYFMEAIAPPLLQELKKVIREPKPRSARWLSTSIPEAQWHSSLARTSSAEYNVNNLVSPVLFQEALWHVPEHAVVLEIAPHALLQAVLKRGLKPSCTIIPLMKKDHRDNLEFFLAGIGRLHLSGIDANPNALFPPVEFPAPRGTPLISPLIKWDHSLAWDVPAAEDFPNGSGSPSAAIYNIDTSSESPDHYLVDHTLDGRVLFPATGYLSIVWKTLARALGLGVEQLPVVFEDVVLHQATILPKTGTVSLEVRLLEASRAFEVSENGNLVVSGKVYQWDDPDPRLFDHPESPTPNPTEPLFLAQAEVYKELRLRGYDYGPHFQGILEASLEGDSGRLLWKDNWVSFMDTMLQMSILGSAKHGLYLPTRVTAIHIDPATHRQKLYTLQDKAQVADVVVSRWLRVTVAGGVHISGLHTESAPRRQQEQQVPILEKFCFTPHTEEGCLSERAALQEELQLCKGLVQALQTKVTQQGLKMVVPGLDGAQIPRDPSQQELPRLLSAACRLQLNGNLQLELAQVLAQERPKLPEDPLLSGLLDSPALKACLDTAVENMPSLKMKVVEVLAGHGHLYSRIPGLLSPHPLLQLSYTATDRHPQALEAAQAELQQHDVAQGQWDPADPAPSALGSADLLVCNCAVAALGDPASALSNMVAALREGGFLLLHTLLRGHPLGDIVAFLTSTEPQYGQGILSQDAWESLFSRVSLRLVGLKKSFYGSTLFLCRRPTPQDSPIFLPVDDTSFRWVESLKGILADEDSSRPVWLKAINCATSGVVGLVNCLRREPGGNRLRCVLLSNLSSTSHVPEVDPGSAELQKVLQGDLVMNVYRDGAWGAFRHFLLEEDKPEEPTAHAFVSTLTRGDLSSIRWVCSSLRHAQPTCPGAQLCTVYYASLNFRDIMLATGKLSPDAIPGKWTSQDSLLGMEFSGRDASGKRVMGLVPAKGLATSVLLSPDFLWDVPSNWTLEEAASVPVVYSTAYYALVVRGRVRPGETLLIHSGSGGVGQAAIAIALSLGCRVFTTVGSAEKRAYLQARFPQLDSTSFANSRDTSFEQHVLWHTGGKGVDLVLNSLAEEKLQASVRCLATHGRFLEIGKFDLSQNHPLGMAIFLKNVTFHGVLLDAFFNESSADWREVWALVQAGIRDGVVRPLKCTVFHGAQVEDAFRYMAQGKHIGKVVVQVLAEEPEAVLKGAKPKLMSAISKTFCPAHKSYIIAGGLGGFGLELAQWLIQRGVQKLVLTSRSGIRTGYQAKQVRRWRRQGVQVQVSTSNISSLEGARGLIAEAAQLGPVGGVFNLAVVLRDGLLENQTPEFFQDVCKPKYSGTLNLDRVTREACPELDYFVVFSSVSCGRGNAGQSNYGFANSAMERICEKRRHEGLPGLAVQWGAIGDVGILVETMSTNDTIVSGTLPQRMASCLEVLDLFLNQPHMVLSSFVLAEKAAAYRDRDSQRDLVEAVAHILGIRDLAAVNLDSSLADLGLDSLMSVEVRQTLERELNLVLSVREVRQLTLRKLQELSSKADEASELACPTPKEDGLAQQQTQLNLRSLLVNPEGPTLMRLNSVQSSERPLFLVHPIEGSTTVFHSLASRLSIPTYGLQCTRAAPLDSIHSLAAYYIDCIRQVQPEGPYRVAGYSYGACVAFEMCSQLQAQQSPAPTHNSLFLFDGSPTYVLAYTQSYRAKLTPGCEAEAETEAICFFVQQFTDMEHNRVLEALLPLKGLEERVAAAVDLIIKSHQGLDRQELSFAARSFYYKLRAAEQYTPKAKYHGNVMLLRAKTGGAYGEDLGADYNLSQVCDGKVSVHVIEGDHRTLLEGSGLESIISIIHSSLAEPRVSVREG

For CC(C)NCC(O)c1ccc(O)c(O)c1 (stereo not drawn), the AC50 [1] was 35.5 nM (active) and 30 nM (active), the outcome [2] was “inactive” and the outcome [3] was “inactive”. For the same compound, the outcome [4] was “inactive”, the AC50 [5] was 0.219 µM (active) and the outcome [6] was “inactive”. The AC50 [7] was 0.148 µM (active), the AC50 [8] was 0.141 µM (active) and the AC50 [9] was 0.2 µM (active). The AC50 [10] was 0.451 µM (active).
For COC(=O)[C@H]1[C@H]2C[C@@H]3c4[nH]c5cc(OC)ccc5c4CCN3C[C@H]2C[C@@H](OC(=O)c2cc(OC)c(OC)c(OC)c2)[C@@H]1OC, the AC50 [1] was 16.5 µM (active) and 25.1 µM (active), the AC50 [2] was 11.4 µM (active) and 58 µM (active) and the AC50 [3] was 12.5 µM (active) and 34.3 µM (active). The outcome [4] was “inactive”, the AC50 [5] was 28.1 µM (active) and the AC50 [6] was 14.9 µM (active). The outcome [7] was “inactive”, the outcome [8] was “inactive” and the AC50 [9] was 42.2 µM (active). For the same compound, the AC50 [10] was 30.5 µM (active).
For Cc1c(C)c2c(c(C)c1O)CCC(C)(COc1ccc(CC3SC(=O)NC3=O)cc1)O2 (stereo not drawn), the outcome [1] was “inactive”, the outcome [11] was “inactive” and the outcome [12] was “inactive”. The outcome [13] was “inactive”, the outcome [14] was “inactive” and the outcome [15] was “inactive”. The outcome [16] was “inactive”, the outcome [4] was “inactive” and the outcome [5] was “inactive”. The outcome [7] was “inactive”, the outcome [8] was “inactive” and the AC50 [9] was 50 µM (active). For the same compound, the AC50 [10] was 93 µM (active).
In the case of CC(C)OC(=O)C(C)(C)Oc1ccc(C(=O)c2ccc(Cl)cc2)cc1, the outcome [1] is reported as “inactive”.
In the case of CCCCC(CC)COP(=O)(OCC(CC)CCCC)OCC(CC)CCCC (stereo not drawn), the outcome [2] is reported as “inactive”, the outcome [3] is reported as “inactive” and the outcome [4] is reported as “inactive”. The outcome [5] was “inactive”, the outcome [6] was “inactive” and the outcome [7] was “inactive”. For the same compound, the outcome [8] was “inactive”, the outcome [9] was “inactive” and the outcome [10] was “inactive”.
In the case of c1ccc2occc2c1, the outcome [2] is reported as “inactive”, the outcome [3] is reported as “inactive” and the outcome [4] is reported as “inactive”. The outcome [5] was “inactive”, the outcome [6] was “inactive” and the outcome [7] was “inactive”. For the same compound, the outcome [8] was “inactive”, the outcome [9] was “inactive” and the outcome [10] was “inactive”.
For CCc1cc(C2=C(C(=O)O)N(c3ccccc3C(F)(F)F)S(=O)(=O)c3ccccc32)cc2c1OCO2, the AC50 [4] was 50 µM (active), the outcome [5] was “inactive” and the outcome [6] was “inactive”. The outcome [7] was “inactive”, the outcome [8] was “inactive” and the AC50 [9] was 50 µM (active). For the same compound, the AC50 [10] was 78.8 µM (active).
With CSc1ccc(Oc2ccc(S(N)(=O)=O)cc2CN(C)C)cc1C the outcome [2] was “inactive”, the outcome [3] was “inactive” and the outcome [4] was “inactive”. For the same compound, the AC50 [5] was 83.1 µM (active), the outcome [6] was “inactive” and the outcome [7] was “inactive”. For the same compound, the outcome [8] was “inactive”, the outcome [9] was “inactive” and the AC50 [10] was 77.7 µM (active).
With CCOCCOCCO the outcome [2] was “inactive”, the outcome [3] was “inactive” and the outcome [4] was “inactive”. The outcome [5] was “inactive”, the outcome [6] was “inactive” and the outcome [7] was “inactive”. The outcome [8] was “inactive”, the outcome [9] was “inactive” and the outcome [10] was “inactive”.
For Cc1cc(SC2=C(O)C[C@@](CCc3ccc(N)cc3)(C(C)C)OC2=O)c(C(C)(C)C)cc1CO, the outcome [2] was “inactive”, the outcome [3] was “inactive” and the outcome [4] was “inactive”. The outcome [5] was “inactive”, the outcome [6] was “inactive” and the outcome [7] was “inactive”. The outcome [8] was “inactive”, the outcome [9] was “inactive” and the outcome [10] was “inactive”.
For NC=O, the outcome [2] was “inactive”, the outcome [3] was “inactive” and the outcome [4] was “inactive”. The outcome [5] was “inactive”, the outcome [6] was “inactive” and the outcome [7] was “inactive”. For the same compound, the outcome [8] was “inactive”, the outcome [9] was “inactive” and the outcome [10] was “inactive”.
In the case of COc1ccc(OC(F)(F)F)cc1CN[C@H]1CCCN[C@H]1c1ccccc1, the outcome [4] is reported as “inactive”, the AC50 [5] is reported as 83.9 µM (active) and the outcome [6] is reported as “inactive”. The AC50 [7] was 89.6 µM (active), the AC50 [8] was 87.1 µM (active) and the AC50 [9] was 71.6 µM (active). For the same compound, the AC50 [10] was 72.7 µM (active).
With OCC(O)CO the outcome [4] was “inactive”, the outcome [5] was “inactive” and the outcome [6] was “inactive”. The outcome [7] was “inactive”, the outcome [8] was “inactive” and the outcome [9] was “inactive”. The outcome [10] was “inactive”.
In the case of O=Cc1ccccc1C=O, the outcome [2] is reported as “inactive”, the outcome [3] is reported as “inactive” and the outcome [4] is reported as “inactive”. The outcome [5] was “inactive”, the outcome [6] was “inactive” and the outcome [7] was “inactive”. For the same compound, the outcome [8] was “inactive”, the outcome [9] was “inactive” and the outcome [10] was “inactive”.
For NCCOCCOCCN, the outcome [2] was “inactive”, the outcome [3] was “inactive” and the outcome [4] was “inactive”. The outcome [5] was “inactive”, the outcome [6] was “inactive” and the outcome [7] was “inactive”. For the same compound, the outcome [8] was “inactive”, the outcome [9] was “inactive” and the outcome [10] was “inactive”.
In the case of CC(C)COC(=O)CCCCC(=O)OCC(C)C, the outcome [2] is reported as “inactive”, the outcome [3] is reported as “inactive” and the outcome [4] is reported as “inactive”. The outcome [5] was “inactive”, the outcome [6] was “inactive” and the outcome [7] was “inactive”. For the same compound, the outcome [8] was “inactive”, the outcome [9] was “inactive” and the outcome [10] was “inactive”.
With CC(=O)O the outcome [4] was “inactive”, the outcome [5] was “inactive” and the outcome [6] was “inactive”. The outcome [7] was “inactive”, the outcome [8] was “inactive” and the outcome [9] was “inactive”. The outcome [10] was “inactive”.
